Source: PubChem (several laboratories)
Most compounds without a hit are left out; they make up all but 3% or so of the library.
14-3-3 Bad inh = inhibitors of 14-3-3 zeta/Bad binding, primary screen, biochemical, TR-FRET, bovine 14-3-3 zeta. TR-FRET 14-3-3zeta/Dy647-pBad peptide displacement, 1 h. inhibition, % at 21.7 µM. 220,000 tested, 0.71% active. 14-3-3 protein zeta/delta (Bos taurus), P63103;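 active = inhibition above about 70%, limit read from the data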;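 also: 0% = full 14-3-3 plus peptide FRET controls and 100% = background without 14-3-3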
Target sequence (P63103 whole entry, looked up): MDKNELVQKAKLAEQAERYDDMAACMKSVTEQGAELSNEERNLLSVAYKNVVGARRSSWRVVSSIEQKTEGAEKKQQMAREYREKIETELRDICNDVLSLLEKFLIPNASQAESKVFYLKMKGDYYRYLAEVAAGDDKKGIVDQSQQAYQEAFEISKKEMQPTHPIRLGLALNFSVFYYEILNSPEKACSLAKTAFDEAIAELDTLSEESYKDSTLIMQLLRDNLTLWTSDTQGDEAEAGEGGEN
Mcl1 Bid PPI = Mcl-1/Bid binding inhibitors, primary screen, biochemical, TR-FRET, 1536-well; Induced myeloid leukemia cell differentiation protein Mcl-1 (Homo sapiens), Q07820; TR-FRET Mcl-1/Bid-Dy647 peptide binding; inhibition, % at 21.7 µM; 220,000 tested, 0.97% active; AID 1021, 2008;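 active = compounds that cut the binding signal by more than half at the single screening dose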;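 also: His-tagged Mcl-1 with europium anti-His antibody binding Bid BH3 peptide; 0% = Mcl-1 plus peptide wells and 100% = peptide-only wells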
Target sequence (Q07820 whole entry, looked up): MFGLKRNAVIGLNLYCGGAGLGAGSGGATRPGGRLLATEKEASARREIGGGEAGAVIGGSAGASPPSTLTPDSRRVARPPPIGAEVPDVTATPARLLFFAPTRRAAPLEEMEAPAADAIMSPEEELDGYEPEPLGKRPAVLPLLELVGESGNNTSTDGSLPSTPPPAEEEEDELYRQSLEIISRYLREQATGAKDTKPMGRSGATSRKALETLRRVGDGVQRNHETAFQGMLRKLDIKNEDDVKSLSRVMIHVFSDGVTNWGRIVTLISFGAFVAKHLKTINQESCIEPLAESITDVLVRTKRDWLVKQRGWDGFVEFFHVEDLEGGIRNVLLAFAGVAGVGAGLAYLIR
Bim-Mcl-1 = inhibitors of Bim peptide binding to Mcl-1, primary screen, biochemical, bead-based flow cytometry, multiplex; Bim peptide-Mcl-1 binding; inhibition, % at 10 µM; Induced myeloid leukemia cell differentiation protein Mcl-1 (Homo sapiens), Q07820; 190,000 tested, 0.1% active; in the data active = inhibition above about 40%;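 also: 0% = no compound tracer wells and 100% = peptide blocker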
Arbovirus inh = antivirals against arbovirus infection, primary screen, cell-based, full library, 10K replicate subset | arbovirus infection cell-based antiviral screen | 200,000 tested, 0.37% active | inhibition, % at 10 µM | AID 1251, 2008; in the data active = inhibition above about 30%
Mcl1 Noxa PPI = Mcl-1/Noxa binding inhibitors, primary screen, biochemical, TR-FRET, 1536-well. Induced myeloid leukemia cell differentiation protein Mcl-1 (Homo sapiens), Q07820. TR-FRET Mcl-1/Noxa peptide binding, 2 h. inhibition, % at 21.7 µM. 220,000 tested, 1.5% active;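 active = compounds that cut the protein-peptide binding signal by more than 50% relative to plate controls in a single-dose test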;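 also: His-tagged Mcl-1 with rhodamine Noxa BH3 peptide and terbium anti-His antibody; 0% = Mcl-1 plus Noxa peptide wells and 100% = peptide-only wells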
* hit, by the source's call; / = not tested or not shown; [ ] = dose if it differs, or a comment.

SMILES | 14-3-3 Bad inh | Mcl1 Bid PPI | Bim-Mcl-1 | Arbovirus inh | Mcl1 Noxa PPI
Cc1cc(NCC(c2ccccc2)c2ccccc2)n2ncnc2n1 | -2 | -6 | 2 | 8 | 0
O=C(O)C(Cc1c[nH]c2ccccc12)N1Cc2ccccc2C1=O (centres undefined) | -11 | -42 | 4 | 9 | -8
Cc1ccc(NC(=O)CSc2nc3ccccc3c3nc4ccccc4n23)cc1 | 54 | 62* | 1 | -24 | 20
CCC(=O)OC1(C#CCOc2ccc(OC)cc2)CCN(C)CC1 | 33 | 53* | 4 | -3 | 10
O=C(CSc1cccs1)Nc1ccc(Cl)cc1 | 3 | -8 | / | / | 12
CCOC(=O)c1nnn(CC(=O)N2N=C(c3ccc(Cl)cc3)CC2c2ccccc2)c1C(=O)OCC (centres undefined) | 2 | -6 | -1 | -11 | -34
N#CCCN(C(=O)COC(=O)c1ccc(CNS(=O)(=O)c2ccc(F)c(Cl)c2)cc1)c1ccc(F)cc1 | -6 | -7 | 0 | 16 | -2
COc1ccc(/C=C2\CCn3c2nc2cc(C(=O)O)ccc2c3=O)cc1OC | 4 | 7 | / | / | 39
Cc1cccc2cc(/C=N/NC(=O)CN3CCOCC3)c(Cl)nc12 | -6 | 87* | -2 | 4 | -1
Cc1ccc([N+](=O)[O-])cc1-c1ccc(/C=C(\C#N)c2[nH]nc(N)c2C#N)o1 | 72*[fluorescence artefact?] | 79* | -11 | -11 | 68*
CCC(CC)NC(=O)COC(=O)c1cc(Br)ccc1Cl | -2 | 97* | 3 | 5 | 0
Nc1[nH]n(-c2ccccc2)c(=O)c1N=Nc1ccccc1[N+](=O)[O-] | 12 | 40 | 3 | -11 | 60*
COc1ccc(N2CCN(C(CNC(=O)C(=O)NCc3cccs3)c3ccco3)CC2)cc1 (centres undefined) | 2 | -38 | -2 | 12 | 29
Cn1c(=O)c2c(nc(N/N=C/c3ccc(OC(=O)c4ccco4)cc3)n2Cc2ccc(F)cc2)n(C)c1=O | 53 | 59* | -10 | -5 | 48
CCOc1cc(Br)c(Br)c(C=Nc2ccc(NC(C)=O)cc2)c1O | 44 | 6 | 4 | -5 | 51*
COc1ccccc1NC1=C(NC(C)=O)C(=O)c2ccccc2C1=O | -9 | -39 | 8 | -9 | 78*
CC(C)(C=O)C1=CC(=O)c2ccccc2C1=O | 2 | 20 | -2 | -42 | 85*
Cc1cc(C)nc(NS(=O)(=O)c2ccc(NC(=O)c3ccco3)cc2)n1 | 3 | -19 | -5 | 4 | 2
Cc1sc2nc(CN(Cc3cccs3)C(=O)NC3CCCCC3)[nH]c(=O)c2c1C | 0 | 8 | 0 | -14 | 5
COc1cc(/C=C2\SC(c3ccccc3)=NC2=O)cc(Cl)c1O | -24 | -75 | 0 | -1 | 73*
O=[N+]([O-])c1ccc(-c2ccc(/C=N/c3c(-c4ccco4)nc4ccccn34)o2)c(Cl)c1 | 10 | 57* | 6 | -12 | 62*
Cc1nn(C)c(Cl)c1C(N)=O | -12 | -13 | 0 | -1 | -6
CCSc1nc2nn(-c3ccccc3)c(=O)c-2c2n1CCCCC2 | 4 | -29 | 1 | 6 | 10
CCOc1ccc2nc(-c3cc(NC(C)=O)ccc3O)sc2c1 | -3 | -26 | 1 | 7 | -5
Cc1ccc(C(C)C)c(OCCN(C)C)c1 | 22 | 60* | -7 | 13 | 24
SMILES | 14-3-3 Bad inh | Mcl1 Bid PPI | Bim-Mcl-1 | Arbovirus inh | Mcl1 Noxa PPI
O=C(O)CC/C(=C\c1ccc(Cl)c([N+](=O)[O-])c1)c1nc2ccccc2s1 | -3 | 5 | -2 | 26 | 14
COc1ccc(C(c2c(C)[nH]n(C(N)=S)c2=O)C(C#N)C#N)cc1 (centres undefined) | -19 | -57 | -6 | -7 | -50
CCCC(c1nnnn1Cc1cccs1)N1CCN(C2CCCC2)CC1 (centres undefined) | 29 | 32 | -4 | 5 | 20
CCOc1cc(NC(=O)CC(C)C)c(OCC)cc1NC(=O)CCn1nnc2ccccc21 | -6 | -13 | 0 | 6 | -1
CC(C)(C)/C(O)=C(/C#N)c1nc2ccccc2[nH]1 | -12 | -12 | 2 | -4 | 12
COc1cccc(CNC(=O)C2CCN(S(=O)(=O)N3CCCCC3)CC2)c1 | -1 | 92* | 3 | 6 | 10
CCSc1ncnc2c1sc1nc(-c3ccco3)c3c(c12)CC(C)(C)OC3 | -13 | -12 | 2 | 3 | 28
COc1ccccc1Nc1nc(N)nc(CN2CC(C)CC(C)C2)n1 (centres undefined) | 7 | 21 | -5 | -3 | 0
Cc1[nH]c2ccccc2c1/C=C/c1nc2ccccc2c(=O)[nH]1 | 82* | 64* | / | / | 74*
Cc1ccc(-n2nnnc2SCC(=O)Nc2cccc(NC(=O)c3ccco3)c2)cc1C | 42 | 63* | -3 | -19 | -9
CSc1ccc(CNCCCN(C)C)cc1 | 0 | -24 | -4 | -11 | 21
COc1ccc(CCNC(=O)CC2SC(=NCCC(C)C)NC2=O)cc1OC (centres undefined) | 1 | -67 | -4 | -4 | -26
O=C(Cc1ccccn1)Nc1ccccc1 | 73*[fluorescence artefact?] | 16 | -2 | 2 | 24
COC(=O)c1ccccc1NC(=O)c1cc(-c2ccc(O)cc2)on1 | 19 | 12 | 0 | 48* | 68*
O=C1NC(=O)/C(=C\c2ccc(Oc3ccc([N+](=O)[O-])cn3)cc2)S1 | 0 | -13 | -2 | 33* | 23
CCOc1ccc(NC(=O)COc2ccc(C(=O)NCCc3ccccc3)cc2)cc1 | 72*[fluorescence artefact?] | -14 | 12 | 0 | -22
COc1cccc(/C=N/Nc2nn3cnnc3c3ccccc23)c1O | -9 | -73 | 16 | -15 | 53*
COc1ccc(CCNC(=O)c2ccc(CNS(=O)(=O)c3ccc(C(C)(C)C)cc3)cc2)cc1OC | 2 | 97* | -6 | -2 | 17
CSc1ccc(/C=C(\C(=O)O)c2ccc(S(=O)(=O)N3CCCCC3)s2)cc1 | 6 | 1 | 8 | 15 | 14
COc1ccc(C(=O)Nc2nc3cc4c(cc3s2)OCO4)c(OC)c1 | 19 | 51* | / | / | 52*
COc1ccccc1NC(=O)Cn1c(=O)n(CCc2c[nH]c3ccccc23)c(=O)c2cccnc21 | -5 | -12 | -1 | -1 | -17
COc1ccccc1N1CCN(C(=O)c2ccc(CS(=O)(=O)c3ccccc3OC)o2)CC1 | -14 | -26 | -1 | 1 | 20
NC(=S)n1[nH]c(-c2ccc([N+](=O)[O-])cc2)c(N=Nc2ccccc2[N+](=O)[O-])c1=O | 65 | 90* | -174 | -10 | 84*
Cc1onc(-c2ccccc2)c1C(=O)NC(=S)Nc1sc2c(c1C#N)CCCC2 | -6 | 7 | -4 | -1 | 44
